This note sets out measurements from PubChem BioAssay.

Assay [1] can be described thus: HepG2 liver cancer cell viability effects, profiling panel, resazurin fluorescence, 24 h, PK04 Diversity Set (AID 1172). The conditions noted are these: higher = more signal. In general terms: Alamar Blue is a resazurin reagent that responds to reducing activity.
Assay [2] is described as follows: basal S. cerevisiae growth modulation, no modifier, primary screen, OD600, strain BY4716, 24 h, basal condition (AID 1173). The conditions noted are these: OD600, 24 h, higher = more signal, called active from +8 up or from −8 down.
A short description of assay [3]: MM1S myeloma cell viability, profiling panel, resazurin fluorescence, basal, 24 h, PK04 Diversity Set (AID 1174).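 Note: MM1S multiple myeloma cell line.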 The conditions noted are these: higher = more signal, called active from +8 up or from −8 down.
Assay [4] addresses Dihydroorotate dehydrogenase (quinone), mitochondrial (Plasmodium falciparum (isolate 3D7)) (UniProt Q08210). The experiment in a line: PfDHODH enzyme inhibitors, primary screen, biochemical, C-terminal His tag, absorbance 600 nm (AID 1175).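 Note: recombinant parasite enzyme with a five histidine tag at its C terminus.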 To be noted: DCIP absorbance 600 nm, higher = more signal, called active from +8 up or from −8 down.
Assay [5] is described as follows: S. cerevisiae RM11-1a growth modifiers, primary screen, strain RM11-1a, OD600, basal, 24 h (AID 1177).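 Note: cultures grown under basal conditions with no added stressor.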 The conditions noted are these: OD600, 24 h, higher = more signal, called active from +8 up or from −8 down.
Assay [6] in a line: E. coli acrAB mutant growth effects, primary screen, E. coli filamentation inducers, strain DRC39, OD650, 24 h (AID 1178).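 Note: growth measured as culture turbidity by optical density at 650 nm.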 To be noted: higher = more signal, called active from +8 up or from −8 down.
Assay [7] is described as follows: E. coli acrAB mutant growth effects, primary screen, E. coli filamentation inducers, strain DRC39, OD650, 48 h (AID 1179).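 Note: screen aims at cell division blockers that make cells filament.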 To be noted: E. coli DRC39 delta-acrAB growth, higher = more signal, called active from +8 up or from −8 down.
The nature of assay [8]: RPMI8226 myeloma cell viability, profiling panel, resazurin fluorescence, basal, 24 h, PK04 Diversity Set (AID 1180).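 Note: RPMI8826 multiple myeloma cell line at 5000 cells per well.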 The conditions noted are these: higher = more signal.
For assay [9], the target named is E3 ubiquitin-protein ligase XIAP (Homo sapiens) (UniProt P98170). In words: XIAP binders, primary screen, biophysical, small-molecule microarray, fluorescence 635 nm (AID 1181).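 Note: score merges 667 nm emission and signal to noise over triplicate slides.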 To be noted: small-molecule microarray binding, higher = more signal.
For assay [10], the system named is XIP peptide (Xip251-270) binding. In words: small-molecule binders of XIP peptide, primary screen, biochemical, small-molecule microarray, fluorescence 635/667 nm, 0.1 µg/mL protein (AID 1182). The conditions noted are these: fluorescent protein binding, 635 nm, higher = more signal, called active from +8 up or from −8 down.
The next assay relates to XIP peptide (Xip251-270). In words: small-molecule binders of XIP peptide, primary screen, biochemical, small-molecule microarray, fluorescence 635/667 nm, 0.5 µg/mL protein (AID 1183). To be noted: small-molecule microarray binding, fluorescence 635 nm; higher = more signal.
Assay [11] is described as follows: Plasmodium falciparum growth inhibition, primary screen, strain 3D7, DAPI fluorescence, 100 nL (AID 1184).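 Note: parasites grown inside human red blood cells in medium with human serum.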 The conditions noted are these: P. falciparum 3D7 growth, 3 d, higher = more signal.
In assay [12] the target is Homeobox protein Hox-A13 (Mus musculus) (UniProt Q62424). The experiment in a line: inhibitors of HoxA13-DNA binding, primary screen, biochemical, fluorescence polarization, labeled oligonucleotide (AID 1185). The conditions noted are these: 15 min, higher = more signal, called active from +8 up or from −8 down. Background: In fluorescence polarisation assays a small probe gives low polarisation when free and higher when bound to something large.

A short description of assay [13]: inhibitors of hydroxyurea-induced Chk1 phosphorylation, primary screen, imaging, HeLa, phospho-Chk1 antibody, percent positive cells (AID 1186). The conditions noted are these: hydroxyurea-induced phospho-Chk1 immunofluorescence imaging, higher = more signal.
Assay [14] can be described thus: inhibitors of hydroxyurea-induced Chk1 phosphorylation, primary screen, imaging, HeLa, phospho-Chk1 nuclear intensity (AID 1187). The conditions noted are these: hydroxyurea-induced phospho-Chk1 immunofluorescence imaging, higher = more signal.

Calls of active or inactive are those of the source. Unless noted, the rule behind the calls is not given here.

Chain of Homeobox protein Hox-A13 (Mus musculus) (Q62424 whole entry, looked up): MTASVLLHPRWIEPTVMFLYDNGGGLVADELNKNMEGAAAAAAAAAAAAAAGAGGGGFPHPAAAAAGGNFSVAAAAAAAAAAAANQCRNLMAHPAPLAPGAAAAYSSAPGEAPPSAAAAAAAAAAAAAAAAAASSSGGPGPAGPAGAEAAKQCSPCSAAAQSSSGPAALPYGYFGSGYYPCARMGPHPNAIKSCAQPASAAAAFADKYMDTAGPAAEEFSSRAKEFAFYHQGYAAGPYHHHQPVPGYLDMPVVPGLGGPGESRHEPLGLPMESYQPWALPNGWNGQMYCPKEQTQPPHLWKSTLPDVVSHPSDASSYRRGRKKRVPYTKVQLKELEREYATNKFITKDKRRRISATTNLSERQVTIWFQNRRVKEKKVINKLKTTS
Chain of Dihydroorotate dehydrogenase (quinone), mitochondrial (Plasmodium falciparum (isolate 3D7)) (Q08210 whole entry, looked up): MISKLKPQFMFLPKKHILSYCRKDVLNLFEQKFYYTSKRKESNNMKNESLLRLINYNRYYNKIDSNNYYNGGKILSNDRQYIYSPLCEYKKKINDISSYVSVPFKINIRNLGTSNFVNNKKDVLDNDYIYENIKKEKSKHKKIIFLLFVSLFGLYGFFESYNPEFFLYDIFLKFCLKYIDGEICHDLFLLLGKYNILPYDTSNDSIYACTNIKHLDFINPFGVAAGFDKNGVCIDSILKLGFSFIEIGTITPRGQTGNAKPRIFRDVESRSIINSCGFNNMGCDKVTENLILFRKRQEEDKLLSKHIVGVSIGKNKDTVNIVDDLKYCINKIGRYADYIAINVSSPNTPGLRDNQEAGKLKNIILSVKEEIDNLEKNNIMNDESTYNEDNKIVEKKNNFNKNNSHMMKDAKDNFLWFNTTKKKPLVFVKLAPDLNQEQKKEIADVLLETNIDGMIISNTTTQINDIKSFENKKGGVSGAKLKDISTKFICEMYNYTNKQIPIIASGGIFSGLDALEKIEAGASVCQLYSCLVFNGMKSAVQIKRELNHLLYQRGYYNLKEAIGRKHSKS
Chain of E3 ubiquitin-protein ligase XIAP (Homo sapiens) (P98170 whole entry, looked up): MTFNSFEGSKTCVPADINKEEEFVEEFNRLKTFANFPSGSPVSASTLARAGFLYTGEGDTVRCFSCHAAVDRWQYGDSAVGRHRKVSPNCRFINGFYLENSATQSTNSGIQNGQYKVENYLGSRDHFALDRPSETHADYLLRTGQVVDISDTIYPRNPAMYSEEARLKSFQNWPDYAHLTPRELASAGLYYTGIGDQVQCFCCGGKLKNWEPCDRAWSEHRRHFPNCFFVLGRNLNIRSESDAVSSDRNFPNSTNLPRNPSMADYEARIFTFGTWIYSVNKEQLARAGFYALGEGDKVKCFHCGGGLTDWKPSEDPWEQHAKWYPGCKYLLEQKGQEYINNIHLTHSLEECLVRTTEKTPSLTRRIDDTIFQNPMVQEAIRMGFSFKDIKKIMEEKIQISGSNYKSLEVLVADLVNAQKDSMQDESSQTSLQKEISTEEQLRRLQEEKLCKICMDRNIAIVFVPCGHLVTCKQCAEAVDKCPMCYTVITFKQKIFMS

As for `Cc1ccc(S[C@]2(C(=O)O)CC(=O)N(Cc3ccccc3)[C@@H]2c2ccc(CO)cc2)cc1`, the z-score is 1.06 in [1]; -3.67 (inactive) in [2]; 1.6 (inactive) in assay [3]; -1.14 (inactive) in assay [5]; 0.537 (inactive) in [6]; 0.612 (inactive) in assay [7]. Besides, the z-score was 0.512 in assay [8]; -0.254 in assay [11]; -2.96 (inactive) in [12]; -0.947 (inactive) in assay [13]; -1.23 (inactive) in [14]. Also, the composite z-score in assay [4] is -0.891 (inactive); in assay [9] it was 0.123; in assay [10], -0.242 (inactive); with XIP peptide (Xip251-270), -0.655.

As for `CCCCO[C@H]1C[C@H]2C(Br)=C[C@@]1(CO)C(=O)[C@]21CO1`, the z-score in [1] is 1.24; in assay [2], -3.84 (inactive); in assay [3] it was 1.07 (inactive); in assay [5] it was -1.86 (inactive); in [6], 2.66 (inactive); in assay [7] it was 1.48 (inactive). The z-score in assay [8] was 0.999; in assay [11], 0.0951; in [12], -0.0157 (inactive); in assay [13], -0.407 (inactive); in assay [14], -0.291 (inactive). In addition, the composite z-score is -0.343 (inactive) in [4], -0.02 in assay [9], -0.631 (inactive) in assay [10] and -0.329 with XIP peptide (Xip251-270).

As to `[N-]=[N+]=Nc1ccccc1C[C@@]1(C(=O)N2CCOCC2)N=C(c2ccc(OCCCO)cc2)O[C@@H]1c1ccccc1N=[N+]=[N-]`, the z-score in [1] was -0.133; in [2] it was -2.54 (inactive); in assay [3], -1.93 (inactive); in assay [5], 0.0278 (inactive); in assay [6], 1.08 (inactive); in assay [7] it was 0.115 (inactive). Also, the z-score was -3.91 in [8]; -2.28 in assay [11]; -5.16 (inactive) in assay [12]; -1.03 (inactive) in [13]; -1.06 (inactive) in assay [14]. Further, the composite z-score in [4] was -0.489 (inactive); in [9], -0.256; in assay [10], 0.49 (inactive); with XIP peptide (Xip251-270), 0.348.

As for `COC(=O)C1=CC(c2ccc(CO)cc2)=CC(C2CC2)N(Cc2sc3ccccc3c2Cl)C=C1C(=O)OC` (stereo not given), the z-score was 0.0452 in [1]; -4.51 (inactive) in [2]; -2.01 (inactive) in assay [3]; -0.844 (inactive) in assay [5]; -2.1 (inactive) in [6]; -1.67 (inactive) in assay [7]. Moreover, the z-score in assay [8] is -1.75; in assay [11], -2.13; in [12], -2.26 (inactive); in assay [13], -0.288 (inactive); in assay [14], -0.225 (inactive). For the same compound, the composite z-score in assay [4] was -0.245 (inactive); in assay [9], 0.0909; in [10], 2.17 (inactive); with XIP peptide (Xip251-270) it was 0.889.

Turning to `COc1ccc(CCNC(=O)[C@@]2(c3ccc([N+](=O)[O-])cc3)CC(=O)N(C(C)C)[C@@H]2c2ccc(CO)cc2)cc1`, the z-score in [1] was 0.483; in assay [2] it was -1.12 (inactive); in assay [3], 1.56 (inactive); in assay [5], -1.28 (inactive); in [6], 0.793 (inactive); in [7] it was 0.479 (inactive). Moreover, the z-score was 1.19 in assay [8]; -0.303 in assay [11]; -3.03 (inactive) in [12]; -0.322 (inactive) in assay [13]; -0.0259 (inactive) in assay [14]. The composite z-score in assay [4] was -0.704 (inactive); in [9] it was -0.154; in assay [10], 1.25 (inactive); in the assay with XIP peptide (Xip251-270), -0.904.

For `CO[C@]12C=C(Br)[C@@H](C[C@@H]1c1ccccc1)[C@@]1(CO1)C2=O`, the z-score in assay [1] is 0.418; in assay [2] it was -5.19 (inactive); in assay [3] it was 0.0036 (inactive); in assay [5], -0.123 (inactive); in assay [6], 2.39 (inactive); in assay [7] it was 1.29 (inactive). The z-score in [8] was 0.63; in assay [11], -1.03; in assay [12], -0.507 (inactive); in [13], -0.655 (inactive); in assay [14], -0.337 (inactive). Also, the composite z-score was 1.03 (inactive) in assay [4], -0.142 in [9], 0.484 (inactive) in [10] and 0.521 in the assay with XIP peptide (Xip251-270).

Consider `C=CCNC(=O)[C@H]1[C@@H]2C(=O)O[C@@H](c3ccccc3)[C@@H](c3ccccc3)N2[C@@H](c2ccccc2OCCO)[C@]12C(=O)N(C(=O)OCCOC)c1ccc(C#CCC(C(=O)OC)C(=O)OC)cc12`, for which the z-score was -0.234 in [1]; 1.06 (inactive) in [2]; 1.25 (inactive) in [3]; 1.72 (inactive) in assay [5]; 1.11 (inactive) in assay [6]; 0.761 (inactive) in assay [7]. Besides, the z-score in assay [8] is -0.54; in assay [11] it was -2.36; in assay [12], 0.6 (inactive); in assay [13], -0.263 (inactive); in assay [14] it was -0.35 (inactive). In addition, the composite z-score is 0.229 (inactive) in assay [4], 0.182 in assay [9], 1.09 (inactive) in [10] and 0.818 with XIP peptide (Xip251-270).
